Laboratory results from PubChem BioAssay.
A number with no mark means an inactive call. For some assays here: Measured potencies and affinities stand elsewhere. Calls of active or inactive are those of the source. Unless noted, how the calls were made is not given here.

Experiments:
[1] = antimalarial activity against Dd2 strain (AID 2302;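 active means growth inhibition above 50% at the single 2 µM test dose, taken to imply half-maximal potency below 2 µM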;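 further: 0% = DMSO untreated growth and 100% = chloroquine plus artemisinin killed control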); conditions: P. falciparum Dd2 in RBCs, LDH growth readout, 72 h; at 2 µM; hits give high values
[2] = human hepatoma cell viability loss – ATP luminescence, cytotoxicity control for P. falciparum antimalarial project, primary screen (AID 2303;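 active means inhibition above 50%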;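 further: 0% = DMSO wells and 100% = digitonin-killed cells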); conditions: HepG2 viability, 24-48 h, at 10 µM, hits give high values
[3] = target: L-lactate dehydrogenase (Plasmodium falciparum (isolate CDC / Honduras)) (UniProt Q27743); assay: PfLDH activity inhibition – cell lysate, 3D7 strain, counter-screen for P. falciparum growth inhibition project (AID 2304);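 further: 0% = vehicle and 100% = reference inhibitor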; conditions: P. falciparum 3D7 crude extract, LDH APAD/NBT absorbance; at 2 µM; hits give high values
[4] = inhibition of 3D7 malaria parasite growth – strain 3D7 (AID 2306);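 further: 0% = DMSO wells and 100% = chloroquine plus artemisinin control wells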; conditions: P. falciparum 3D7 erythrocytic growth, LDH absorbance, 72 h; at 2 µM; hits give high values
[5] = target: Calcium-dependent protein kinase 1 (Plasmodium falciparum (isolate 3D7)) (UniProt P62344); assay: PfCDPK1 kinase inhibitors, biochemical, TCAMS library (AID 1159585; cut-off not given, nearly all actives have IC50 up to about 0.98 µM;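 further: inhibitors leave more ATP so luminescence rises with inhibition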); conditions: recombinant PfCDPK1, Kinase-Glo ATP depletion luminescence
[6] = target: Plasmodium falciparum protein kinase 6 (PK6, PF3D7_1337100) (UniProt Q8IDW1); assay: PfPK6 kinase inhibitors, biochemical, TCAMS library (AID 1159586); conditions: recombinant PfPK6, Kinase-Glo ATP depletion luminescence
[7] = target: Protein kinase 7 (PK7), Plasmodium falciparum 3D7 (PF3D7_0213400) (UniProt Q7YTF7); assay: inhibition of Plasmodium PK7 catalytic activity – biochemical, TCAMS antimalarial set, Kinase-Glo luminescence (AID 1159587); conditions: recombinant PfPK7, Kinase-Glo ATP depletion luminescence
[8] = target: Calcium-dependent protein kinase 4 (Plasmodium falciparum (isolate 3D7)) (UniProt Q8IBS5); assay: PfCDPK4 kinase inhibitors, biochemical, TCAMS library (AID 1159588; cut-off not given, nearly all actives have IC50 up to about 0.91 µM); conditions: recombinant PfCDPK4, Kinase-Glo ATP depletion luminescence
Calcium-dependent protein kinase 4 (Plasmodium falciparum (isolate 3D7)), sequence (Q8IBS5 whole entry, looked up): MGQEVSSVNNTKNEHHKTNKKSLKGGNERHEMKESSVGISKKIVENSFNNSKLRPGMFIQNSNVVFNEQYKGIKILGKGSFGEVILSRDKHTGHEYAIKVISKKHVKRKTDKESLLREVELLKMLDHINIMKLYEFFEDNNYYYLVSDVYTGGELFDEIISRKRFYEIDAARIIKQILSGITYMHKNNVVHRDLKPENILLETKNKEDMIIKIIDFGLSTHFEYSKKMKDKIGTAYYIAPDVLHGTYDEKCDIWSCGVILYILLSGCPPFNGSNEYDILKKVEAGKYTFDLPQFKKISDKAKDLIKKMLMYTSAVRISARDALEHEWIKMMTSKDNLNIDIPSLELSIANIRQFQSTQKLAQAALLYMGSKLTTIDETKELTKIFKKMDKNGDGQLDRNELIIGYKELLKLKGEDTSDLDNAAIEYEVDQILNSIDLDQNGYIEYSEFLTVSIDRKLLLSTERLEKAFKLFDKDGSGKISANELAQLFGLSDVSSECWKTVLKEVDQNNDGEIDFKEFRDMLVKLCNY

Calcium-dependent protein kinase 1 (Plasmodium falciparum (isolate 3D7)), sequence (P62344 whole entry, looked up): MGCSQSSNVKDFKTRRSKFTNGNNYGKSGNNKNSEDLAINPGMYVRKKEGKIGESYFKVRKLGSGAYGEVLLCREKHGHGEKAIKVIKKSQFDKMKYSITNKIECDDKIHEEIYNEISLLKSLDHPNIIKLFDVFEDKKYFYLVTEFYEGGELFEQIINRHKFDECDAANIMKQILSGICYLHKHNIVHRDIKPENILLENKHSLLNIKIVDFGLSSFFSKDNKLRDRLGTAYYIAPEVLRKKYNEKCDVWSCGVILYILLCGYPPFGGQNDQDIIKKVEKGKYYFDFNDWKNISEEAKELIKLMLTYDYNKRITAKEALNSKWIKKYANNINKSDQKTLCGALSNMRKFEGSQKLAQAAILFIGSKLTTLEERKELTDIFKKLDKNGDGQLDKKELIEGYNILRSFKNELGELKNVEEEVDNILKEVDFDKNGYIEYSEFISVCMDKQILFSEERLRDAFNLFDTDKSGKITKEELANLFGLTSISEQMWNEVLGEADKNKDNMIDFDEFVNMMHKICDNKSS
Protein kinase 7 (PK7), Plasmodium falciparum 3D7 (PF3D7_0213400), sequence (Q7YTF7 1-343): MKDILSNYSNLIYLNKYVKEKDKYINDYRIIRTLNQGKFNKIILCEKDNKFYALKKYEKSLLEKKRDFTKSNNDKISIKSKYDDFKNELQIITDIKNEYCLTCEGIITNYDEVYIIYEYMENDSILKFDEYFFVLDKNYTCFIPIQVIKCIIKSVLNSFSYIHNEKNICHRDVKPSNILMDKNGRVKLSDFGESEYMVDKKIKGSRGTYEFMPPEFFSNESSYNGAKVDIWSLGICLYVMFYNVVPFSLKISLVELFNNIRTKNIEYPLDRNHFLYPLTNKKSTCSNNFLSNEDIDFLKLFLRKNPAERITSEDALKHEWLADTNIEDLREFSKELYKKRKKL
Plasmodium falciparum protein kinase 6 (PK6, PF3D7_1337100), sequence (Q8IDW1 1-305): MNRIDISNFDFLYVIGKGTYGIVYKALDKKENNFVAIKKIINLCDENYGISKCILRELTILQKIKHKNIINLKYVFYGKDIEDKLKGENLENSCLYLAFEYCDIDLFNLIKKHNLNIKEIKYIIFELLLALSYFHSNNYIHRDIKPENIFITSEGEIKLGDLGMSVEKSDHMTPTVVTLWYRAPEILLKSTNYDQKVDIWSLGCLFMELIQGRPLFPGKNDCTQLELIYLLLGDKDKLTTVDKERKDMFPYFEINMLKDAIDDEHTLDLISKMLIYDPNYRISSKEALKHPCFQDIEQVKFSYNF
L-lactate dehydrogenase (Plasmodium falciparum (isolate CDC / Honduras)), sequence (Q27743 whole entry, looked up): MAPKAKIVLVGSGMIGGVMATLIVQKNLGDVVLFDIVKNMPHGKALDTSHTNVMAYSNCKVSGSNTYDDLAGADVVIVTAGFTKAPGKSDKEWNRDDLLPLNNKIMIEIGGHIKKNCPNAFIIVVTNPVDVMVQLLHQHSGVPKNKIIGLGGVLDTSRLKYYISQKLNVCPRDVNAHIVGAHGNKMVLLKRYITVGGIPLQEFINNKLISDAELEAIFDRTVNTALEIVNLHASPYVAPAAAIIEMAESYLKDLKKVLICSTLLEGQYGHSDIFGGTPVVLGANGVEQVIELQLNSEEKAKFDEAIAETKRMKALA

| Compound | growth inhibition [1] | inhibition [2] | inhibition [3] [%] | growth inhibition [4] | outcome [5] | outcome [6] | outcome [7] | outcome [8] |
| --- | --- | --- | --- | --- | --- | --- | --- | --- |
| CCNc1cc(C(=O)N[C@@H](Cc2ccccc2)[C@H](O)CNC2(CC)CCCCC2)cc(N2CCCCS2(=O)=O)c1 | 98% (active) | 3% | -3 | 98% (active) | inactive | inactive | inactive | inactive |
| Cc1cccc2[nH]c(-c3cccc(-c4cccc(NC(=O)Nc5ccc(Cl)c(Cl)c5)c4)c3)nc12 | 96% (active) | 24% | 1 | 101% (active) | inactive | inactive | inactive | inactive |
| COc1ccc2ccccc2c1CCCCN1CCN(CC(c2ccc(F)cc2)N2CCC(N3CCCC3)CC2)CC1 (stereo not given) | 73% (active) | 74% (active) | 7 | 99% (active) | inactive | inactive | inactive | inactive |
| COc1ccc(-c2nc(NC(=O)CS(=O)(=O)c3ccc(C)cc3)sc2C)cc1 | 94% (active) | 56% (active) | 2 | 101% (active) | inactive | inactive | inactive | inactive |
| COc1cccc(NC(=O)NC2CCN(c3ccnc(Nc4ccc(F)cc4)n3)C2)c1 (stereo not given) | 71% (active) | 9% | -2 | 100% (active) | inactive | inactive | inactive | inactive |
| CCCCCCCCn1c2c(c(=N)c3c1CCC3)CCC2 | 93% (active) | 47% | -5 | 99% (active) | inactive | inactive | inactive | inactive |
| CC(C)(C)c1ccc(Cn2c(=N)n(CC(=O)c3ccc(-c4ccccc4)cc3)c3ccccc32)cc1 | 50% (active) | 63% (active) | -5 | 98% (active) | inactive | inactive | inactive | inactive |
| O=C(Cn1c(CCc2cccc(F)c2F)nc(=O)c2ccccc21)N(Cc1ccc(-c2ccc(C(F)(F)F)cc2)cc1)C1CCN(C2=NCCS2)CC1 | 85% (active) | 62% (active) | 3 | 81% (active) | inactive | inactive | inactive | inactive |
| O=C(Nc1ccc(Cl)cc1)Nc1cccc(CCNCc2ccccc2)c1 | 12% | 16% | 6 | 101% (active) | inactive | inactive | inactive | inactive |
| N#Cc1cccc(NC(=O)NC2CCN(CCCCCNC(=O)/C=C/c3ccc(Cl)c(Cl)c3)CC2)c1 | 7% | 31% | 0 | 100% (active) | inactive | inactive | inactive | inactive |
| Oc1ccc2ccccc2c1CNC1CCCCCC1 | 33% | 9% | 5 | 83% (active) | inactive | inactive | inactive | inactive |
| CCC/C=C/c1c(CNCCCNc2cc(=O)c3ccccc3[nH]2)sc(CC)c1Br | 71% (active) | 8% | -1 | 88% (active) | inactive | inactive | inactive | inactive |
| N#Cc1ccc(CN2CCC(Oc3ccc(NC(=O)c4ccccc4)cc3Cl)CC2)cc1 | 65% (active) | 21% | 1 | 84% (active) | inactive | inactive | inactive | inactive |
| COc1c(C2CCN(CCCCNC(=O)c3ccc(-c4ccc(NC(=O)C(F)(F)F)cc4)cc3)CC2)ccc2c1CCCC2 | 33% | 95% (active) | 8 | 86% (active) | inactive | inactive | inactive | inactive |
| CC=Cc1cc(Cc2cnc(N)nc2N)cc(CCC)c1OC | 1% | 16% | 5 | 97% (active) | inactive | inactive | inactive | inactive |
| Oc1ccc(CCNc2nc(NCCOc3ccccc3-c3ccccc3)nc(N3CCNCC3)n2)cc1 | 17% | 22% | -1 | 93% (active) | inactive | inactive | inactive | inactive |
| COc1cc(NC(=O)CCCCCCCCN2CCN(C)CC2)c2ncccc2c1 | 36% | 8% | -1 | 82% (active) | inactive | inactive | inactive | inactive |
| CCNC(=O)Nc1cccc(-c2cccc(-c3nc4ccc(C(F)(F)F)cc4[nH]3)c2)c1 | 32% | 50% (active) | 2 | 91% (active) | inactive | inactive | inactive | inactive |
| CN(CCc1ccccc1)c1ncc(-c2cccc(CNCCC3CCCN3C)c2)cn1 (stereo not given) | 98% (active) | 99% (active) | -1 | 92% (active) | inactive | inactive | inactive | inactive |
| O=c1c2ccc(F)cc2sn1-c1ccc(Cl)cc1 | 11% | 8% | -2 | 98% (active) | inactive | inactive | inactive | inactive |

| Compound | growth inhibition [1] | inhibition [2] | inhibition [3] [%] | growth inhibition [4] | outcome [5] | outcome [6] | outcome [7] | outcome [8] |
| --- | --- | --- | --- | --- | --- | --- | --- | --- |
| CCC(=O)c1ccc(-c2ccc(=O)n(CC(=O)N(CCN(CC)CC)Cc3ccc(-c4ccc(C(F)(F)F)cc4)cc3)n2)cc1 | 67% (active) | 91% (active) | -7 | 98% (active) | inactive | inactive | inactive | inactive |
| CCCCC(=O)Nc1nonc1-c1ccc(OCC)c(OCC)c1 | 95% (active) | 9% | -1 | 101% (active) | inactive | inactive | inactive | inactive |
| O=C(/C=C/c1ccc(Cl)c(Cl)c1)NCCCCCN1CCN(C(=O)Nc2ccc(Cl)c(C(F)(F)F)c2)CC1 | -3% | 22% | 3 | 100% (active) | inactive | inactive | inactive | inactive |
| COCCNCc1ccc(-c2cccc(CNC3CCN(Cc4ccccc4)CC3)c2)cc1 | 101% (active) | 30% | 0 | 100% (active) | inactive | inactive | inactive | inactive |
| Cc1ccc(Cc2cnc(NCCSCc3ccc(CN4CCOCC4)o3)[nH]c2=O)cn1 | -3% | 2% | -4 | 95% (active) | inactive | inactive | inactive | inactive |
| CCN(CC)CCNC(=O)c1ccc(NC(=O)c2cn(-c3ccccc3)nc2-c2cccs2)cc1 | 94% (active) | 30% | -1 | 103% (active) | inactive | inactive | inactive | inactive |
| COc1ccc(C2CC(=O)C3=C(C2)NC(C)=C(C(=O)OC(C)C)C3c2cccc(O)c2)cc1OC (stereo not given) | 85% (active) | -2% | -4 | 100% (active) | inactive | inactive | inactive | inactive |
| CC(=O)Nc1ccc(CN2CCC(CNC(=O)c3cc(-c4cccc(Cl)c4)cs3)C2)cc1 (stereo not given) | 1% | 24% | 2 | 91% (active) | inactive | inactive | inactive | inactive |
| Nc1c2c(nc3ccc(NC(=O)CCCCCc4ccccc4)cc13)CCCC2 | 36% | 32% | 4 | 102% (active) | inactive | inactive | inactive | inactive |
| O=C(NCCCCCN1CCCN(C(=O)Nc2ccc(F)c(C(F)(F)F)c2)CC1)[C@@H]1C[C@H]1c1ccc(Cl)c(Cl)c1 | 1% | 61% (active) | 2 | 90% (active) | inactive | inactive | inactive | inactive |
| CCCn1c(Sc2ccc(C#N)c([N+](=O)[O-])c2)nnc1-c1ccc(N(C)C)cc1 | 98% (active) | 18% | 7 | 97% (active) | inactive | inactive | inactive | inactive |
| c1cc(CNCCc2ccncc2)cc(-c2csc(-c3nc4ccccc4[nH]3)c2)c1 | 99% (active) | 16% | -8 | 100% (active) | inactive | inactive | inactive | inactive |
| COc1ccccc1C1CC(c2ccc(C)cc2)=NN1C(=O)c1ccccc1 (stereo not given) | 45% | 37% | -5 | 98% (active) | inactive | inactive | inactive | inactive |
| O=C(Cc1cnc[nH]1)Nc1ccc(-c2ccc(-c3nc4ccccc4[nH]3)s2)cc1 | 34% | 44% | 1 | 90% (active) | inactive | inactive | inactive | inactive |
| Oc1ccc(-c2nc3c(N4CCN(Cc5ccccc5)CC4)cccc3n2C2CCNCC2)cc1 | 7% | -1% | 0 | 85% (active) | inactive | inactive | inactive | inactive |
| NC1CCN(Cc2cccc(-c3csc(-c4nc5ccccc5[nH]4)c3)c2)C1 (stereo not given) | 10% | 10% | 2 | 99% (active) | inactive | inactive | inactive | inactive |
| Cc1cccn2c(=O)c3cc(C(=O)NC(C)c4ccccc4)c(=N)n(CCc4ccccc4)c3nc12 (stereo not given) | 82% (active) | 5% | -3 | 101% (active) | inactive | inactive | inactive | inactive |
| COc1cccc(C(O)CNc2ccnc(Nc3cccc(-c4csc(C)n4)c3)n2)c1 (stereo not given) | 73% (active) | 38% | -8 | 99% (active) | inactive | inactive | inactive | inactive |
| CCN(CC)S(=O)(=O)c1cc(-c2ccc(=O)n(CC(=O)c3ccc(C)cc3)n2)ccc1C | 66% (active) | 6% | -3 | 86% (active) | inactive | inactive | inactive | inactive |
| Cc1cc(NC2CCN(Cc3ccccc3)CC2)nc(NCCCCc2ccccc2)n1 | 60% (active) | 65% (active) | 2 | 100% (active) | inactive | inactive | inactive | inactive |
